Structures are written as SMILES. Inconclusive results are not listed. Entries that show only a call come without a potency. The source made the active and inactive calls. The call rests on the fitted dose curve; in most records, active means well fitted curve in the direction sought with a large enough effect; inconclusive means small, poorly fitted or top-dose-only effect, or another doubt; inactive means no such curve, though single readings can be large; an effect the other way counts as inactive or inconclusive.
Potency means the concentration at half of the fitted maximal effect.

The first test is described as follows: qHTS for differential inhibitors of proliferation of Plasmodium falciparum line D10 (AID 1877).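 Further: parasites grown with compound for 72 h before DNA staining.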 The settings on record: series mostly up to 28.7 µM. Background: qHTS replaces the single test concentration by a dilution series.
On to `O=C(O)/C(=C/c1c(C(=O)O)[nH]c2cc(Cl)cc(Cl)c12)c1ccccc1`, for which the Potency result is “inactive”.

With `O=C(O)CCC(=O)N1CCCC1C(=O)O` (stereo not given), the Potency entry was “inactive”.

As for `N=C(N)c1ccccc1`, the Potency entry was “inactive”.

In the case of `Cc1nc(N=Nc2ccc(S(=O)(=O)O)cc2S(=O)(=O)O)c(COP(=O)(O)O)c(C=O)c1O`, the Potency result was “inactive”.

Turning to `N=S(=O)(O)Cc1noc2ccccc12`, the Potency result was “inactive”.

`O=[N+]([O-])c1cccc2cn[nH]c12`: the Potency entry is “inactive”.

On to `C[C@@H](NCCc1ccc(O)cc1)[C@@H](O)c1ccc(O)cc1`, for which the Potency result was “inactive”.

As to `CC[N+](CC)(CC)CC(=O)Nc1c(C)cccc1C`, the Potency result is “inactive”.

As for `O=C(O)c1cc2cc(F)ccc2[nH]1`, the Potency entry is “inactive”.

`O=C(O)C1=CCCNC1`: the Potency entry is “inactive”.

Take `CNc1cc(NS(=O)(=O)c2ccc(N)cc2)nc(NC)n1`: the Potency entry was “inactive”.

In the case of `CN1C2CCC1CC(OC(c1ccccc1)c1ccccc1)C2` (stereo not given), the Potency was 7.08 µM (active).

For `NC/C=C\C(=O)O`, the Potency entry was “inactive”.

On to `CN1CCN(c2nc3cc(C(F)(F)F)ccc3n3cccc23)CC1`, for which the Potency was 11.2 µM (active).

With `CCSC(=N)N`, the Potency result was “inactive”.

Regarding `Nc1ccc(-c2nc3ccc(-c4nc5ccc(N)cc5[nH]4)cc3[nH]2)cc1`, the Potency was 0.708 µM (active).

For the compound `O=C(O)c1cccnc1C(=O)O`, the Potency entry was “inactive”.

As for `c1ccc(CN2CCC3(CCCc4ccccc43)CC2)cc1`, the Potency was 12.6 µM (active).

`NS(=O)(=O)c1cccc2c1c([N+](=O)[O-])cc1nc(O)c(O)nc12`: the Potency result was “inactive”.

Regarding `Cc1nc(N=Nc2ccc(C(=O)O)cc2)c(COP(=O)(O)O)c(C=O)c1O`, the Potency entry is “inactive”.

Consider `N[C@@H](CCC(=O)N[C@H](CSN=O)C(=O)NCC(=O)O)C(=O)O`, for which the Potency entry is “inactive”.

As to `CCCCCCC/C=C\CCCCCCCCC(=O)O`, the Potency result was “inactive”.

As for `NCCCCN=C(N)N`, the Potency result was “inactive”.

Regarding `Cc1cc2c(cc1Cl)N(C(=O)Nc1ccnc3ccccc13)CC2`, the Potency entry was “inactive”.

Take `CC(=O)NNC(=O)N1Cc2ccccc2Oc2ccc(Cl)cc21`: the Potency entry is “inactive”.

Regarding `CC1CCN(CC[C@H]2CCCN2S(=O)(=O)c2cccc(O)c2)CC1`, the Potency entry was “inactive”.

Take `O=c1[nH]ccc2c(O)cccc12`: the Potency entry was “inactive”.

Consider `O=c1onc2n1-c1cc(Br)ccc1OC2`, for which the Potency entry is “inactive”.

For `CSC(=N)N`, the Potency result was “inactive”.

`O=C(O)C1=CCCN(CCON=C(c2ccccc2)c2ccccc2)C1`: the Potency entry is “inactive”.

The nature of the next test: qHTS for differential inhibitors of proliferation of Plasmodium falciparum line Dd2 (AID 1882). Further: nearly all actives have a fitted effect of over 65% in size. Conditions: Potency: Plasmodium falciparum Dd2 proliferation inhibition; series mostly up to 28.7 µM. In outline: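 RBC culture, 0.3% parasitemia / 2.5% Hct final; cpd added by pin tool in DMSO; 72 h, 37 C, 5% CO2; lysis buffer + SYBR Green I, o/n RT dark; FI 485/535; norm. to artemisinin 0.29 uM and DMSO.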
In the case of `O=C(O)/C(=C/c1c(C(=O)O)[nH]c2cc(Cl)cc(Cl)c12)c1ccccc1`, the Potency result was “inactive”.

Take `CC1=C(/C=C/C(C)=C/C=C/C(C)=C\C(=O)O)C(C)(C)CCC1`: the Potency is 10 µM (active).

As for `O=C(O)CCC(=O)N1CCCC1C(=O)O` (stereo not given), the Potency entry is “inactive”.

Regarding `N=C(N)c1ccccc1`, the Potency entry is “inactive”.

On to `Cc1nc(N=Nc2ccc(S(=O)(=O)O)cc2S(=O)(=O)O)c(COP(=O)(O)O)c(C=O)c1O`, for which the Potency result is “inactive”.

Consider `N=S(=O)(O)Cc1noc2ccccc12`, for which the Potency result is “inactive”.

For the compound `O=[N+]([O-])c1cccc2cn[nH]c12`, the Potency result is “inactive”.

`C[C@@H](NCCc1ccc(O)cc1)[C@@H](O)c1ccc(O)cc1`: the Potency entry was “inactive”.

Turning to `CC[N+](CC)(CC)CC(=O)Nc1c(C)cccc1C`, the Potency entry was “inactive”.

Regarding `O=C(O)c1cc2cc(F)ccc2[nH]1`, the Potency result is “inactive”.

For `O=C(O)C1=CCCNC1`, the Potency entry was “inactive”.

`CNc1cc(NS(=O)(=O)c2ccc(N)cc2)nc(NC)n1`: the Potency entry was “inactive”.

`CN1C2CCC1CC(OC(c1ccccc1)c1ccccc1)C2` (stereo not given): the Potency is 4.47 µM (active).

Turning to `NC/C=C\C(=O)O`, the Potency result was “inactive”.

For `CN1CCN(c2nc3cc(C(F)(F)F)ccc3n3cccc23)CC1`, the Potency was 8.91 µM (active).

`CCSC(=N)N`: the Potency result was “inactive”.

On to `Nc1ccc(-c2nc3ccc(-c4nc5ccc(N)cc5[nH]4)cc3[nH]2)cc1`, for which the Potency was 1 µM (active).

With `O=C(O)c1cccnc1C(=O)O`, the Potency result was “inactive”.

`c1ccc(CN2CCC3(CCCc4ccccc43)CC2)cc1`: the Potency was 11.2 µM (active).

Regarding `Oc1cc2c(cc1O)C(c1ccccc1)CNCC2` (stereo not given), the Potency result is “inactive”.

As for `CCCC[C@@]1(C2CCCC2)Cc2cc(OCC(=O)O)c(Cl)c(Cl)c2C1=O`, the Potency entry was “inactive”.

Turning to `NS(=O)(=O)c1cccc2c1c([N+](=O)[O-])cc1nc(O)c(O)nc12`, the Potency entry is “inactive”.

As to `Cc1nc(N=Nc2ccc(C(=O)O)cc2)c(COP(=O)(O)O)c(C=O)c1O`, the Potency entry is “inactive”.

As to `N[C@@H](CCC(=O)N[C@H](CSN=O)C(=O)NCC(=O)O)C(=O)O`, the Potency entry is “inactive”.

For the compound `CCCCCCC/C=C\CCCCCCCCC(=O)O`, the Potency result is “inactive”.

On to `NCCCCN=C(N)N`, for which the Potency result is “inactive”.

Consider `Cc1cc2c(cc1Cl)N(C(=O)Nc1ccnc3ccccc13)CC2`, for which the Potency entry was “inactive”.

With `CC(=O)NNC(=O)N1Cc2ccccc2Oc2ccc(Cl)cc21`, the Potency entry was “inactive”.

Regarding `CCCCCCCCCCCCCCC[C@H](O)[C@H](N)CO`, the Potency entry is “inactive”.

Consider `Cn1c(=O)[nH]c2ncn(C)c2c1=O`, for which the Potency result was “inactive”.

As to `CCC(=O)N1CCN(C(=O)c2ccccc2)CC1`, the Potency result is “inactive”.

For `O=c1[nH]ccc2c(O)cccc12`, the Potency entry is “inactive”.

Consider `O=c1onc2n1-c1cc(Br)ccc1OC2`, for which the Potency entry was “inactive”.

As for `CSC(=N)N`, the Potency entry is “inactive”.

In the case of `COc1cc(/C=C(\C#N)C(=O)c2ccc(O)c(O)c2)cc(I)c1O`, the Potency entry was “inactive”.

In the case of `O=C(O)C1=CCCN(CCON=C(c2ccccc2)c2ccccc2)C1`, the Potency result is “inactive”.

The nature of the next test: qHTS for differential inhibitors of proliferation of Plasmodium falciparum line W2 (AID 1883).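 Further: parasites grown with compound for 72 h before lysis and staining.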 The settings on record: Potency: Plasmodium falciparum W2 proliferation inhibition; series mostly up to 28.7 µM.
`CC1=C(/C=C/C(C)=C/C=C/C(C)=C\C(=O)O)C(C)(C)CCC1`: the Potency is 8.91 µM (active).

Take `O=C(O)CCC(=O)N1CCCC1C(=O)O` (stereo not given): the Potency entry was “inactive”.

With `N=C(N)c1ccccc1`, the Potency result is “inactive”.

In the case of `Cc1nc(N=Nc2ccc(S(=O)(=O)O)cc2S(=O)(=O)O)c(COP(=O)(O)O)c(C=O)c1O`, the Potency entry was “inactive”.

Consider `O=[N+]([O-])c1cccc2cn[nH]c12`, for which the Potency entry is “inactive”.

As for `C[C@@H](NCCc1ccc(O)cc1)[C@@H](O)c1ccc(O)cc1`, the Potency entry is “inactive”.

`CC[N+](CC)(CC)CC(=O)Nc1c(C)cccc1C`: the Potency entry is “inactive”.

Consider `O=C(O)C1=CCCNC1`, for which the Potency entry was “inactive”.

Regarding `CNc1cc(NS(=O)(=O)c2ccc(N)cc2)nc(NC)n1`, the Potency entry is “inactive”.

Regarding `CN1C2CCC1CC(OC(c1ccccc1)c1ccccc1)C2` (stereo not given), the Potency was 1.41 µM (active).

For the compound `NC/C=C\C(=O)O`, the Potency result is “inactive”.

For the compound `CN1CCN(c2nc3cc(C(F)(F)F)ccc3n3cccc23)CC1`, the Potency is 5.62 µM (active).

Consider `Nc1ccc(-c2nc3ccc(-c4nc5ccc(N)cc5[nH]4)cc3[nH]2)cc1`, for which the Potency was 0.251 µM (active).

As to `O=C(O)c1cccnc1C(=O)O`, the Potency result was “inactive”.

As for `c1ccc(CN2CCC3(CCCc4ccccc43)CC2)cc1`, the Potency was 4.47 µM (active).

Take `Oc1cc2c(cc1O)C(c1ccccc1)CNCC2` (stereo not given): the Potency is 11.2 µM (active).

In the case of `CCCC[C@@]1(C2CCCC2)Cc2cc(OCC(=O)O)c(Cl)c(Cl)c2C1=O`, the Potency was 10 µM (active).

Consider `NS(=O)(=O)c1cccc2c1c([N+](=O)[O-])cc1nc(O)c(O)nc12`, for which the Potency is 11.2 µM (active).

In the case of `Cc1nc(N=Nc2ccc(C(=O)O)cc2)c(COP(=O)(O)O)c(C=O)c1O`, the Potency result is “inactive”.

`N[C@@H](CCC(=O)N[C@H](CSN=O)C(=O)NCC(=O)O)C(=O)O`: the Potency entry is “inactive”.

Consider `CCCCCCC/C=C\CCCCCCCCC(=O)O`, for which the Potency entry was “inactive”.

Take `NCCCCN=C(N)N`: the Potency result is “inactive”.

For `CC(=O)NNC(=O)N1Cc2ccccc2Oc2ccc(Cl)cc21`, the Potency result was “inactive”.

Turning to `CC1CCN(CC[C@H]2CCCN2S(=O)(=O)c2cccc(O)c2)CC1`, the Potency is 8.91 µM (active).

`CCCCCCCCCCCCCCC[C@H](O)[C@H](N)CO`: the Potency was 12.6 µM (active).

For `Cn1c(=O)[nH]c2ncn(C)c2c1=O`, the Potency result was “inactive”.

As for `O=c1[nH]ccc2c(O)cccc12`, the Potency entry is “inactive”.

Turning to `CSC(=N)N`, the Potency result is “inactive”.

As for `O=C(O)C1=CCCN(CCON=C(c2ccccc2)c2ccccc2)C1`, the Potency was 5.62 µM (active).

For the origin of these results see PubChem BioAssay (NCATS).
